Compounds with a hit are over-represented: about 1.6% of the library has one in this group of screens.
KCNQ2 pot: potentiators of rat KCNQ2 potassium channel; O88943; CHO-K1 KCNQ2, FluxOR thallium flux fluorescence; stronger effect = higher value; B-score at 10 µM; actives 0.54% (n = 310,000);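 active = fluorescence ratio B-score at least 3 SD of library B-scores, with initial fluorescence B-score within 3 of them, cut at about 5.3 in these data; same plate scores as AID 2156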;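 note: B-score of peak minus minimum over baseline fluorescence ratio after K+ and Tl+ stimulus; positive B-score means potentiation of KCNQ2 with more thallium influx and brighter signal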
Target sequence (O88943 whole entry, looked up): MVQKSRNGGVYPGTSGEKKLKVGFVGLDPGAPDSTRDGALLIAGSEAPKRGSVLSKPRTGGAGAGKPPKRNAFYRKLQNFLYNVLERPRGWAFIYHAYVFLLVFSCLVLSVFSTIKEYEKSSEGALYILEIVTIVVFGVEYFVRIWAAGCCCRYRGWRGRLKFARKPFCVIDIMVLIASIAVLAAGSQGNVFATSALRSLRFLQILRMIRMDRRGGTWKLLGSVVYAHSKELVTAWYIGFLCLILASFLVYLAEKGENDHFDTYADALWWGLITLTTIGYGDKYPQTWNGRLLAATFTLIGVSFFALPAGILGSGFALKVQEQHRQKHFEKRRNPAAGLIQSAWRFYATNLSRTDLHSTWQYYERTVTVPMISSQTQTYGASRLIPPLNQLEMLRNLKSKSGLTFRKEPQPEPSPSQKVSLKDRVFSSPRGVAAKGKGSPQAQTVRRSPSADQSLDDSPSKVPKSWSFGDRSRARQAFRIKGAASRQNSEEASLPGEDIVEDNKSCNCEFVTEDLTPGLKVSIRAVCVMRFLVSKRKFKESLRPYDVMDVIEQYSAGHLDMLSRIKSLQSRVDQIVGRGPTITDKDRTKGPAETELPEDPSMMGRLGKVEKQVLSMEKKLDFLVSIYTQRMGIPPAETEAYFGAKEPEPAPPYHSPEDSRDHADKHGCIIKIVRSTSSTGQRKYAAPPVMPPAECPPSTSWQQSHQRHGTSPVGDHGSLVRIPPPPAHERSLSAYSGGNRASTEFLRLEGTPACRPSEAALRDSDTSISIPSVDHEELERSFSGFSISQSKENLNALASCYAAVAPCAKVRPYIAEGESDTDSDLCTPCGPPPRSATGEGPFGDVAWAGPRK
KCNQ2 inh: blocks the rat KCNQ2 potassium channel; CHO-K1 KCNQ2, FluxOR thallium flux, 20 min; stronger effect = lower value; B-score at 10 µM; AID 2156; actives 1.1% (n = 310,000);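 active = fluorescence ratio B-score at most minus 3 library SDs, with starting brightness B-score within 2 library SDs, cut at about -5.5 in these data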
Kir21 confirm: confirmation of mouse Kir2.1 potassium channel inhibitors; Tl flux remaining, % of negative control (stronger effect = lower value), % at 10 µM; actives 41% (n = 2,300); Kir2.1-expressing cells, FluxOR thallium flux fluorescence; stronger effect = lower value; AID 2032; shares compounds with KCNQ2 pot;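 active = Primary-screen hit whose thallium flux fell at least 3 control SD below untreated wells in both duplicates, with normal baseline fluorescence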;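 note: 0% = blank wells without stimulus and 100% = stimulated no-compound controls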
HEK293 Tl flux: counter-screen for Kir2.1 inhibitors: effect in parental HEK293 cells; FluxOR thallium flux fluorescence; 0% = unstimulated blank wells; shares compounds with KCNQ2 pot; AID 2105; actives 19% (n = 2,300); FluxOR signal as % of negative control (100 = no effect), % at 10 µM;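 active = dye signal at least 3 control SD above or below untreated wells in both duplicates, raw fluorescence within 3, either direction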;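 note: percent is based on the flux ratio of peak minus minimum fluorescence over baseline F0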
* marks the source's active call; other numbers are inactive results.

Cc1nn(Cc2c(F)cccc2Cl)c(C)c1[N+](=O)[O-] was read as KCNQ2 inh inactive.
Nc1ccc(S(=O)(=O)c2ccccc2)nc1 was read as KCNQ2 inh inactive.
Screening O=C(NC1CCCCC1)C(c1ccccn1)N(C(=O)c1csnn1)C1CC1 (centres undefined) returned KCNQ2 inh inactive.
Screening CCOC1(OCC)N=C(N)C2(C#N)C(c3cccc(OC)c3OC)C12C#N (centres undefined) returned KCNQ2 pot 1.7 and KCNQ2 inh inactive.
O=C(Nc1ccccc1C(=O)O)c1ccc(Br)c(S(=O)(=O)NCc2ccccc2)c1 was read as KCNQ2 inh inactive.
For O=C(CN1CCN(Cc2ccc(Cl)cc2)CC1)N1CCc2ccccc21 the results were KCNQ2 pot 0.49, KCNQ2 inh inactive, Kir21 confirm 35%* and HEK293 Tl flux inactive.
Screening Nc1nc(C2CCCN2S(=O)(=O)c2ccc(Cl)cc2)cs1 (centres undefined) returned KCNQ2 pot 1.3, KCNQ2 inh inactive, Kir21 confirm 62%* and HEK293 Tl flux inactive.
Cc1ccc(-c2nnc3sc(-c4ccncc4)nn23)cc1 was read as KCNQ2 inh inactive.
Screening CC(=O)c1ccc(NC(=O)CSc2nc(C3CC3)nc3ccccc23)cc1 returned KCNQ2 pot 1.1 and KCNQ2 inh inactive.
For S=C(Nc1ccccc1Cl)N(Cc1ccccc1)Cc1cccnc1 the results were KCNQ2 inh inactive.
`CCN(CC)CCNC(=O)/C(=C\c1cccn1C)NC(=O)c1cccs1` gave KCNQ2 inh inactive.
COC(=O)c1cc([N+](=O)[O-])c(-n2cncn2)c([N+](=O)[O-])c1 was read as KCNQ2 inh inactive, Kir21 confirm 73%* and HEK293 Tl flux inactive.
Screening CCC1(C)Cc2c(C#N)c(N)n(N)c(=S)c2CO1 (centres undefined) returned KCNQ2 pot 1.9 and KCNQ2 inh inactive.
Screening COc1cc(Cl)cc2c1Sc1ccccc1/C2=C/CCN(C)C returned KCNQ2 pot -7, KCNQ2 inh -7*, Kir21 confirm 36%* and HEK293 Tl flux inactive.
O=C(O)c1cnn(-c2nc(-c3cccc(F)c3)cs2)c1C(F)(F)F was read as KCNQ2 pot 0.46 and KCNQ2 inh inactive.
CN(C)C(=O)c1cc(F)ccc1Sc1cc(Cl)ccc1Cl was read as KCNQ2 inh inactive, Kir21 confirm 47%* and HEK293 Tl flux inactive.
For Cn1c(SCC(=O)N2CCN(c3ccccc3)CC2)nnc1-c1cc2ccccc2o1 the results were KCNQ2 pot 0.54 and KCNQ2 inh inactive.
Screening N#Cc1c(-n2cccc2/C=N/O)sc2c1CCCC2 returned KCNQ2 inh inactive, Kir21 confirm 46%* and HEK293 Tl flux inactive.
`C[C@@H](NC(=O)c1cc2c([nH]c3ccccc32)c(-c2ccccc2)n1)C(=O)O` gave KCNQ2 inh inactive.
`Cc1cc(C)cc(NC(=O)/C=C/c2ccc([N+](=O)[O-])s2)c1` gave KCNQ2 inh inactive.
CCOc1ccc2cc(C(=O)c3ccccc3)c(=O)oc2c1 was read as KCNQ2 pot 0.37 and KCNQ2 inh inactive.
CCC(CC)NC(=O)c1ccccc1Oc1ccccc1 was read as KCNQ2 inh inactive, Kir21 confirm 55%* and HEK293 Tl flux inactive.
COc1ccc(S(=O)(=O)NN(C)c2ncc(C(F)(F)F)cc2Cl)cc1 was read as KCNQ2 inh inactive, Kir21 confirm 61%* and HEK293 Tl flux inactive.
`CCN(CC)CCCN(C(=O)c1ccco1)c1nc(-c2ccc(Cl)cc2)cs1` gave KCNQ2 inh inactive, Kir21 confirm 51%* and HEK293 Tl flux inactive.
Screening O=c1c(-c2cccc([N+](=O)[O-])c2)[n+]([O-])c2ccccc2n1O returned KCNQ2 pot 1.2 and KCNQ2 inh inactive.
Screening COc1ccc(NC(=O)[C@H](Cc2c[nH]c3ccccc23)NC(=O)[C@@H]2Cc3ccccc3CN2)cc1 returned KCNQ2 inh inactive.
For Cc1ccc(NC(=S)N2CCCCC2)cc1C the results were KCNQ2 inh inactive.
`CN(C)CCC(=O)C(Cc1ccccc1)c1ccccc1` (centres undefined) gave KCNQ2 inh inactive.
For CCN(Cc1ccccc1)Cc1nnnn1Cc1ccccc1 the results were KCNQ2 inh inactive, Kir21 confirm 38%* and HEK293 Tl flux 69%*.
